For 40 molecules, Potency results are on record in PubChem BioAssay (Tox21).

Where “and” joins values, the source holds several entries; their conditions need not be identical. Identical values can stand only once. Results filed as inconclusive are left out. A call without a number means that no potency is given here. A structure can be active in one record and inactive in another. Calls of active or inactive are those of the source. Calls come from the whole dose curve; as a rule, active = well fitted cell-killing curve with a large enough effect in the repeat runs; inconclusive = weak or mixed curves, or effect the other way; inactive = flat fitted curve, though single readings scatter.
Potency is the fitted concentration of half-maximal effect.

This assay in a line: qHTS RealTime-Glo MT Cell Viability Assay in HEK293 cells - 32 hour (AID 1224868). Note: nearly all actives have a fitted effect of over 50% in size. Particulars: RealTime-Glo luminescence; series mostly up to 76.8 µM. The source says:
National Center for Advancing Translational Sciences [NCATS]
NIH Chemical Genomics Center [NCGC]
U.S. Environmental Protection Agency [EPA]
National Institutes of Environmental Health Sciences [NIEHS]
National Toxicology Program [NTP]
U.S. Food and Drug Administration [FDA]
Measure of cell viability is critical in the cell-base assay. Analysis of cell viability is necessary for the characterization of cell responses to cytotoxic drugs and environmental stress. A RealTime-Glo MT Cell Viability Assay to monitor cell viability in real time of continues cell culture during 40 hours of compound treatment was used to screen Tox21 10K library compounds in Hek293 cells. The RealTime-Glo MT Cell Viability Assay is a nonlytic, homogeneous, bioluminescent method to measure cell viability in real time using a simple, plate-based method. The assay involves adding NanoLuc luciferase and a cell-permeant prosubstrate to cells in culture. Viable cells reduce the proprietary prosubstrate to generate a substrate for NanoLuc luciferase. This substrate diffuses from cells into the surrounding culture medium, where it is rapidly used by the NanoLuc Enzyme to produce a luminescent signal. The signal correlates with the number of viable cells, making the assay well suited for cytotoxicity studies.
Tox21 Assay Protocol Summary:
The mixture of Hek293 cell suspension and reagents were dispensed at 600cells/6 ul/well in 1536-well tissue culture treated black solid bottom plates using a Multidrop dispenser. After the assay plates were incubated at a 37 C/5% CO2 incubator for 5 hours, 23 nL of compounds dissolved in DMSO, positive and negative controls was transferred to the assay plate by a pintool work station. The plates were incubated at 37 C for 40 hours. The luminescence intensity were measured at 0h, 8h, 16h, 24h, 32h and 40h time points using ViewLux plate reader during compound treatment.
As for `O=C(O)CCl`, the Potency entry is “inactive”.
Then `CCCC[N+]1(C)CCCC1`, with “inactive”; and `C[C@]12CCC(=O)C=C1CC[C@@H]1[C@@H]2CC[C@]2(C)C(=O)CC[C@@H]12`, with 27.1 µM (active) and inactive; and `CCn1cc[n+](C)c1C`, with “inactive”.
The result for `COCC(=O)N(c1c(C)cccc1C)C(C)C(=O)OC` (stereo not given) reads “inactive”; that for `CC(=O)O`, “inactive”.
For `CCCC[n+]1cccc(C)c1`, the Potency result is “inactive”.
The result for `CC(=O)[O][Hg][c]1ccccc1` reads 306 nM (active) and 977 nM (active) and 239 nM (active); that for `C=CCOC(Cn1ccnc1)c1ccc(Cl)cc1Cl` (stereo not given), 21.9 µM (active) and 38.9 µM (active).
Turning to `C[N+](C)(C)Cc1ccccc1`, the Potency entry was “inactive”.
Consider `Oc1cccc2cccnc12`, for which the Potency was 20.7 µM (active) and 5.49 µM (active) and inactive.
Then `Nc1ccc(-c2ccc(N)cc2)cc1`, with “inactive”; and `O=C(O)C(Cl)(Cl)Cl`, with “inactive”; and `O=C(O)C(Cl)Cl`, with “inactive”.
Then `CCC[N+]1(C)CCCCC1`, with “inactive”; and `O=C(O)CC(O)(CC(=O)O)C(=O)O`, with “inactive”.
The result for `CCCC[n+]1ccccc1` reads “inactive”; that for `O=c1[nH]c(=O)n(Cl)c(=O)n1Cl`, “inactive”; that for `CCCCn1cc[n+](C)c1C`, “inactive”.
Turning to `CCNc1nc(Cl)nc(NCC)n1`, the Potency result was “inactive”.
Then `CCCC[N+]1(C)CCCCC1`, with “inactive”.
Then `O=C(O)c1ccccc1O`, with “inactive”; and `CCCCn1cc[n+](C)c1`, with “inactive”; and `COc1ccccc1N`, with “inactive”.
Then `O=C(O)COc1ccc(Cl)cc1Cl`, with “inactive”; and `CCCC[n+]1ccccc1C`, with “inactive”; and `CCCCCCn1cc[n+](C)c1`, with 19.7 µM (active) [middle of 5 runs].
Consider `CCCCCCCCCCCC(=O)O`, for which the Potency result is “inactive”.
The result for `O=P1(N(CCCl)CCCl)NCCCO1` (stereo not given) reads “inactive”; that for `CCCCCCCCn1cc[n+](C)c1`, 3.86 µM (active) and 3.12 µM (active) and 3.93 µM (active); that for `OCCOc1ccccc1`, “inactive”.
Then `C1CCC(NC2CCCCC2)CC1`, with “inactive”.
The result for `CCC[N+]1(C)CCCC1` reads “inactive”; that for `CN(C)[C@@H]1C(=O)C(C(N)=O)=C(O)[C@@]2(O)C(=O)C3=C(O)c4c(O)cccc4[C@@](C)(O)[C@H]3[C@H](O)[C@@H]12`, “inactive”; that for `COP(=O)(OC)C(O)C(Cl)(Cl)Cl` (stereo not given), “inactive”.
`CCOP(=S)(OCC)Oc1ccc2c(C)c(Cl)c(=O)oc2c1`: the Potency is 12.4 µM (active) and 43.6 µM (active) and inactive.
Consider `Nc1ccccc1`, for which the Potency result is “inactive”.
Then `COc1ccc(N)cc1`, with “inactive”; and `O=C(O)c1nc(Cl)ccc1Cl`, with “inactive”.
As to `Cc1cc(Cl)ccc1OCC(=O)O`, the Potency entry was “inactive”.
